Source: PubChem (National Center for Advancing Translational Sciences (NCATS))
Pol beta inh: qHTS Assay for Inhibitors of DNA Polymerase Beta. Pol beta primer extension/strand displacement, fluorescence kinetic. P06746. hit rate 1.3% among 340,000. Potency, µM (highest dose often 114 µM), without a hit: at the top dose activity change, negative = inhibition, actives largely listed as inhibitors; note: potency is the fitted concentration of half-maximal effect; % is set by controls: 0 for no effect and ±100 for the full control effect
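Curves were derived by four-parameter Hill fits of normalized qHTS data. The kinetic fluorescent primer-extension read was taken at 0 and 10 min after 50 nM substrate, following a 15 min room-temperature preincubation of 10 nM enzyme with compounds.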
POLI inh: qHTS for Inhibitors of Polymerase Iota | Pol iota fluorescent replication assay, 10 min | Potency, µM (series often up to 115 µM), for the others: top-dose activity, negative = inhibition, usual class: inhibitors | hit rate 1% among 390,000 | AID 588590, 2011; note: potency is the fitted concentration of half-maximal effect
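Fluorescent replication assay read twice, at 0 min and 10 min after adding 50 nM (final) substrate. Enzyme (10 nM) and compounds were first incubated 15 min at room temperature; enzyme-free buffer wells were negative controls.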
Pol kappa inh: qHTS for Inhibitors of Polymerase Kappa; DNA polymerase kappa (Homo sapiens), Q9UBT6; purified Pol kappa, fluorescent DNA synthesis assay, 10 min; Potency, µM (series often up to 107 µM), inactives show top-dose activity, negative = inhibition, most hits filed as inhibitors; hit rate 0.53% among 400,000; note: potency is the fitted concentration of half-maximal effect; % is set by controls: 0 for no effect and ±100 for the full control effect
Target sequence (Q9UBT6 whole entry, looked up): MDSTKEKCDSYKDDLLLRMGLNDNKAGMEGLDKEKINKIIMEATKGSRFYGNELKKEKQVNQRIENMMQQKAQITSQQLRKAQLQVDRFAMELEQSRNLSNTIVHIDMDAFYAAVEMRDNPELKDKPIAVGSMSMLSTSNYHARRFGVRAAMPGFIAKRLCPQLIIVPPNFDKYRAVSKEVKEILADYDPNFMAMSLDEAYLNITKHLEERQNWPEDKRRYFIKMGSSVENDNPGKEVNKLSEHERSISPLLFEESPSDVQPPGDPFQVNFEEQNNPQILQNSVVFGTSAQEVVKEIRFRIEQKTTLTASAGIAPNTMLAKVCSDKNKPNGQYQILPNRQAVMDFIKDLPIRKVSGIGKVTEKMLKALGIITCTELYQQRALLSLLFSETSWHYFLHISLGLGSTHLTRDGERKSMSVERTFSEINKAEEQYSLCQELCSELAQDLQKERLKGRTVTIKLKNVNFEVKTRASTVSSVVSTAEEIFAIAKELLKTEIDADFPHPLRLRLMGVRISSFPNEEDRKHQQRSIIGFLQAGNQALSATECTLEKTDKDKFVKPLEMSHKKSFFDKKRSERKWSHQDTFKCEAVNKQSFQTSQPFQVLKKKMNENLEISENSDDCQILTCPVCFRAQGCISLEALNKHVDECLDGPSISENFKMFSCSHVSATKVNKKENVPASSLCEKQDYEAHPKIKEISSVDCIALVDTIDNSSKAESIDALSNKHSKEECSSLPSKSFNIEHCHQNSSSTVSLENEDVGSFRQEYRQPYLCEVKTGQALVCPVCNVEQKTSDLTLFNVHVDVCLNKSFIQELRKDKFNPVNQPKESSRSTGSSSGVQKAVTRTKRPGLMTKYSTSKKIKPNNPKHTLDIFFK
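Here, compound and 10 nM enzyme are combined for 15 min at room temperature; adding 50 nM substrate (final) starts DNA synthesis, tracked by fluorescence at 0 and 10 min against buffer-only wells.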
PI5P4K alpha inh: qHTS for Inhibitors of phosphatidylinositol 5-phosphate 4-kinase (PI5P4K); Phosphatidylinositol 5-phosphate 4-kinase type-2 alpha (Homo sapiens), P48426; PI5P4Kalpha enzyme, ADP-Glo luminescence, 60 min; active compounds read low; max response, %; hit rate 1.2% among 330,000; AID 652105, 2013; active = max response of -50% or lower; inconclusive = between -30% and -50%; inactive = -30% or higher; note: value at the top dose of about 77 µM; % is set by controls: 0 for no effect and ±100 for the full control effect
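Luminescence from ADP-Glo served as readout of PI5P4Kalpha activity in a qHTS format. Reaction: enzyme, substrate, compound, ATP at 5 microM final, 60 min at RT.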
WRN inhibitor: qHTS for Inhibitors of WRN Helicase; WRN helicase unwinding, fluorescent forked duplex, kinetic; hit rate 0.46% among 360,000; AID 651768, 2012; Potency, µM (highest dose often 114 µM), inactives show top-dose activity change, negative = inhibition, hits mostly inhibitors; note: potency is the fitted concentration of half-maximal effect; % is set by controls: 0 for no effect and ±100 for the full control effect; nearly all actives have a fitted effect of over 55% in size
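Fluorescence dequenching readout, ex 525 nm/em 598 nm, kinetic mode: forked duplex DNA (100 nM final) with adjacent fluorophore and quencher unwound by WRN (20 nM final) with 2 mM ATP. Compound preincubation 15 min, room temperature.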
POLH inh: qHTS for Inhibitors of Polymerase Eta. DNA polymerase eta (Homo sapiens), Q9Y253. recombinant Pol eta, fluorescent DNA replication assay. Potency, µM (series often up to 114 µM), inactives show at the highest dose activity change, negative = inhibition, usual class: inhibitors. hit rate 1.2% among 390,000. AID 588591, 2011; note: potency is the fitted concentration of half-maximal effect; % is set by controls: 0 for no effect and ±100 for the full control effect
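Pol eta (10 nM) was preincubated with compounds for 15 min at room temperature, after which fluorescent replication substrate (50 nM final) was added to start the reaction. Fluorescence was read kinetically at 0 and 10 min.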
* = called active by the depositor; ? = inconclusive; nt = not tested or not shown; [ ] = remark or other dose. Sampled rows, rich in hits. Any-hit rate of the full collection: about 2.8%. Unless noted, calls come from the whole dose curve; as a rule, active = well fitted curve in the direction sought with a large enough effect; inconclusive = small, poorly fitted or top-dose-only effect, or another doubt; inactive = no such curve, though single readings can be large; an effect the other way counts as inactive or inconclusive.

SMILES	Pol beta inh	POLI inh	Pol kappa inh	PI5P4K alpha inh	WRN inhibitor	POLH inh
Cc1ccc(S(=O)(=O)N2CCCCC2C(=O)NCc2ccco2)cc1 (stereo not drawn)	8.2%	89.1µM*	-29.8%	-12.7	-7.8%	?
O=C(NCCc1nc2ccccc2n1CCOc1cccc2ccccc12)C1CCCCC1	nt	1.1%	1.7%	nt	nt	nt
O=C(OCCc1cc2ccccc2c(=O)o1)c1cccc(Br)c1	nt	-0.1%	-9.6%	9.4	-8.4%	-5.2%
CCc1ccc2nc(NC(=O)c3ccc4c(=O)[nH]c(CN5CCOCC5)nc4c3)sc2c1	79.4µM*	?	-21.3%	nt	?	50.1µM*
CCOc1ccc(OCC)c(NC(=O)c2cc(-c3cccs3)nc3ccccc23)c1	1.7%	89.1µM*	?	nt	nt	-17.5%
CCCNC(=O)c1ccc(Cn2cc(C(F)(F)F)ccc2=O)cc1	-2.2%	89.1µM*	-23.4%	9.8	2.3%[57.1 µM]	-17.4%
O=C(O)c1cc(=S)nc[nH]1	nt	?	-17.6%	-65.1*	-31.0%	1.8%
[O-][n+]1ccccc1SSc1cccc[n+]1[O-]	nt	nt	2.0%[60.1 µM]	nt	nt	nt
CCOC1=C/C(=C/c2c(N)n3nc(CC(=O)N4CCCC4)sc3nc2=O)C=CC1=O	-28.1%	?	-41.1%	-54.7*	-10.8%	?
CCN(CC)c1ccc(C(=O)Nn2cnc3ccccc3c2=O)cc1	1.0%	14.6%	0.4%	-0.3	0.1%	-6.1%
COCc1cc(C)n(CC(=O)Nc2ccc(N3CCOCC3)c(Cl)c2)c(=O)c1C#N	-2.6%	56.2%	-8.7%	-1.5	1.3%[57.1 µM]	-11.7%
O=C(OC1CCCCC1)c1ccc2c(c1)C1C=CCC1C(C(=O)O)N2 (stereo not drawn)	2.24µM*	nt	nt	nt	nt	nt
CCOc1ccc(NC(=O)CN(C)C(=O)c2cc(-c3ccco3)nc3ccccc23)cc1OCC	nt	24.4%	-0.2%	0.8	-4.2%	-9.4%
O=C(O)/C(=C\c1ccccc1Cl)c1ccc(S(=O)(=O)N2CCCCC2)s1	?	?	-23.0%	-26.8	-13.9%[57.1 µM]	50.1µM*
CSc1ccc(-c2sc(Nc3ccccc3)n[n+]2-c2ccccc2)cc1	?	?	-15.1%	-53.2*	20.5%	3.6%
CN(c1ccc(-c2csc(NC(=O)C3CC(=O)N(Cc4ccco4)C3)n2)cc1)S(C)(=O)=O (stereo not drawn)	nt	44.7µM*	?	?	-14.4%	50.1µM*
O=C(NCCc1ccco1)C(=O)NCC1CCCN1S(=O)(=O)c1ccccc1 (stereo not drawn)	nt	?	-18.3%	-6.3	1.3%	-4.4%
Cc1nn(CCCC(=O)NCc2ccccc2)c(=O)c2c1sc1ccccc12	79.4µM*	?	?	nt	nt	nt
CC(C)C(=O)Nc1ccc(-c2nnc(-c3ccccc3)o2)cc1	44.7µM*	10.0%	3.8%	1.5	-6.8%	1.3%
COc1ccc2nc(N3C(=O)C(O)=C(C(=O)c4ccco4)C3c3ccc(C)o3)sc2c1 (stereo not drawn)	nt	?	-20.7%	-50.3*	-27.8%	-11.9%
COc1ccccc1/C=C/C=C1N=C(/C=C/c2ccc(Cl)cc2)OC/1=O	?	10.8%	-15.1%	-7.0	-9.4%	-23.5%
O=C(NC1CC1)c1ccc2c(c1)ncn2C1CCCC1	0.7%	29.7%	6.0%	nt	2.8%	-3.8%
COc1cc2cc(CNc3ccccc3)c(=O)n(CC(=O)Nc3ccccc3)c2cc1OC	0.1%	84.4%	-7.2%[60.1 µM]	nt	nt	-11.4%
O=C(COc1ccccc1Cl)Nc1ccccc1C(=O)Nc1cccc(C(=O)O)c1	27.5%	-3.8%	-11.5%	-2.5	-2.4%	-1.8%
O=C(O)c1cccc(NC(=S)N/N=C/c2ccccc2OCc2ccc(Br)cc2)c1	?	?	-38.0%	-65.2*	-3.9%[11.6 µM]	?
SMILES	Pol beta inh	POLI inh	Pol kappa inh	PI5P4K alpha inh	WRN inhibitor	POLH inh
Cc1ccc(CNC(=O)CSc2nc(=O)n3ccccc3n2)cc1	nt	29.1%	3.2%	0.1	-8.2%	-18.4%
COc1ccc(S(=O)(=O)NNC(=O)Cc2csc(C)n2)cc1[N+](=O)[O-]	nt	50.1µM*	?	?	2.4%[11.6 µM]	?
Cc1cc(O)c(C(=O)/C=C/c2ccccc2)c(=O)o1	14.5%	?	-15.0%	-50.5*	-29.2%	-14.8%
CC(=O)Nc1ccc2sn(-c3ccccc3)c(=O)c2c1	nt	nt	nt	-82.1*	1.7%	2.4%
O=C(O)c1cccc(NC(=S)N/N=C/c2cccc(O)c2)c1	1.9%	51.4%	-10.7%	-4.2	-15.5%	-19.2%
Cc1nnc(N/N=C/c2cccc(OCc3ccc(Cl)c(Cl)c3)c2)n1N	-7.7%	6.31µM*	-6.4%	8.1	-5.9%	?
CCC(=O)N1CCc2cc(S(=O)(=O)CCC(=O)Nc3ccc(Cl)c(C(F)(F)F)c3)ccc21	8.5%	12.4%	-8.0%	nt	nt	-14.0%
O=C1NC(=S)N/C1=C/c1cc([N+](=O)[O-])ccc1O	1.0%	?	-3.3%	-60.9*	?	-15.0%
N#C/C(=C/c1cn(-c2ccccc2)nc1-c1cccc(S(=O)(=O)N2CCCC2)c1)C(=O)NCc1ccco1	50.1µM*	20µM*	?	?	-7.8%[11.6 µM]	28.2µM*
Cc1sc2ncnc(NCc3ccco3)c2c1C	44.7µM*	?	-28.2%	?	-25.0%[57.1 µM]	?
O=C1CC(c2ccccc2)=NN1c1ccccc1	nt	-31.1%	-18.6%	3.6	-5.2%	-3.8%
COc1ccc([N+](=O)[O-])cc1NC(=O)CCS(=O)(=O)c1ccc(Br)cc1	15.8µM*	8.9%	?	0.0	-6.6%[11.6 µM]	50.1µM*
Cc1cc2c(=Cc3ccc(N(C)C)cc3)c3ccccc3n2[n+]1C	nt	79.4µM*	?	-20.7	35.5µM*	?
COC(=O)[C@@H](Cc1c[nH]c2ccccc12)NC(=O)C1CCCN(S(=O)(=O)c2ccc(C)cc2)C1 (stereo partly drawn)	0.3%	18.1%	-4.9%[60.1 µM]	2.6	-0.3%	-18.2%
O=C(O)c1cc(N/N=C/c2ccncc2)ccc1Cl	5.0%	12.8%	-13.8%	-24.8	-14.0%	3.8%
O=C(O)C(S)[C@@H](S)C(=O)O (stereo partly drawn)	nt	nt	22.4µM*	nt	nt	nt
Cc1cc(C)cc(N2CC(O)=C(c3nc4ccccc4c(=O)[nH]3)C2=N)c1	-27.1%	?	?	7.7	50.1µM*	?
O=C(c1cc([N+](=O)[O-])ccc1Cl)N1CCN(c2ccccc2)CC1	26.7%	149.3%	-10.3%	-9.9	2.4%	-7.1%
